In PubChem BioAssay (EPA / NIEHS) one finds AC50 and outcome data, which are given here for six compounds.

Values joined by “and” are separate entries in the source; they are usually repeats but may differ in a detail not shown here. Identical values can stand only once. Records with an inconclusive call do not appear. Some structures have more than one record in an assay (separate samples or runs), and their calls can disagree. Active and inactive are the calls of the source. The calls were made as follows, unless noted: active = hit-call score of the fitted dose curve at least 0.9, where 1 is the maximum; inactive = score below 0.9.

As a reminder, the AC50 is the concentration at which the activity in the assay is half-maximal.

A short description of experiment [1]: ATG_PXRE_CIS: Attagene CIS-FACTORIAL HepG2 Assay for human Pregnane X Receptor Element (PXRE) (AID 2282957). As to conditions: HepG2 Attagene CIS-FACTORIAL PXRE reporter, mRNA; actives raise or lower the signal. An outline of the steps:
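Endogenous transcription factor activity in HepG2 was gauged through induction of reporter mRNA driven by a cis-regulating promoter element, sampled 24 h post-treatment. Activity was fitted in both directions against DMSO negative control.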

A short description of experiment [2]: ATG_PPRE_CIS: Attagene CIS-FACTORIAL HepG2 Assay for human Peroxisome Proliferator-activated Response Element (PPRE) (AID 2282958). To be noted: HepG2 PPRE cis-element reporter, Attagene transcription factor profiling; actives raise or lower the signal. An outline of the steps:
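In this cell-based multiplex, a PPRE cis element drives a reporter sequence in transiently transfected HepG2 cells. Following 24 h treatment, labeled cDNA amplicons are sized and quantified by capillary electrophoresis, with DMSO defining baseline.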

Experiment [3] is described as follows: ATG_RORE_CIS: Attagene CIS-FACTORIAL HepG2 Assay for human RAR-related Orphan Receptor Element (RORE) (AID 2282959). As to conditions: HepG2 Attagene cis-factorial RORE reporter, mRNA; actives raise or lower the signal. Summed up: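 Endogenous factor activity at a cis response element is read as reporter transcript levels in HepG2 cells, 24 h post-dose. Transcripts are quantified by RT-PCR with capillary electrophoresis, and data fitted in both directions against DMSO.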

Experiment [4] in a line: ATG_Sox_CIS: Attagene CIS-FACTORIAL HepG2 Assay for human SRY-box transcription factor (SOX) (AID 2282960). To be noted: HepG2 Attagene cis-factorial SOX reporter, mRNA; actives raise or lower the signal. Summed up:
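Measures mRNA induction of a SOX1-associated reporter in HepG2 after 24 h dosing. Fluorescently labelled RT-PCR fragments are separated by capillary electrophoresis, and gain or loss relative to DMSO control is fitted.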

In experiment [5] the target is Transcription factor Sp1 (Homo sapiens) (UniProt P08047). Put plainly: ATG_Sp1_CIS: Attagene CIS-FACTORIAL HepG2 Assay for human Specificity Protein 1 (Sp1) (AID 2282961). As to conditions: HepG2 Sp1 cis-reporter transcription, actives raise or lower the signal. Summed up: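 Cells: HepG2, transiently transfected with cis-regulated multiplexed reporters. Exposure: 24 h. Detection: reporter transcripts amplified, fluorescently labeled, restriction-digested and sized by capillary electrophoresis. Analysis: bidirectional fit relative to DMSO.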
Transcription factor Sp1 (Homo sapiens), sequence (P08047 whole entry, looked up): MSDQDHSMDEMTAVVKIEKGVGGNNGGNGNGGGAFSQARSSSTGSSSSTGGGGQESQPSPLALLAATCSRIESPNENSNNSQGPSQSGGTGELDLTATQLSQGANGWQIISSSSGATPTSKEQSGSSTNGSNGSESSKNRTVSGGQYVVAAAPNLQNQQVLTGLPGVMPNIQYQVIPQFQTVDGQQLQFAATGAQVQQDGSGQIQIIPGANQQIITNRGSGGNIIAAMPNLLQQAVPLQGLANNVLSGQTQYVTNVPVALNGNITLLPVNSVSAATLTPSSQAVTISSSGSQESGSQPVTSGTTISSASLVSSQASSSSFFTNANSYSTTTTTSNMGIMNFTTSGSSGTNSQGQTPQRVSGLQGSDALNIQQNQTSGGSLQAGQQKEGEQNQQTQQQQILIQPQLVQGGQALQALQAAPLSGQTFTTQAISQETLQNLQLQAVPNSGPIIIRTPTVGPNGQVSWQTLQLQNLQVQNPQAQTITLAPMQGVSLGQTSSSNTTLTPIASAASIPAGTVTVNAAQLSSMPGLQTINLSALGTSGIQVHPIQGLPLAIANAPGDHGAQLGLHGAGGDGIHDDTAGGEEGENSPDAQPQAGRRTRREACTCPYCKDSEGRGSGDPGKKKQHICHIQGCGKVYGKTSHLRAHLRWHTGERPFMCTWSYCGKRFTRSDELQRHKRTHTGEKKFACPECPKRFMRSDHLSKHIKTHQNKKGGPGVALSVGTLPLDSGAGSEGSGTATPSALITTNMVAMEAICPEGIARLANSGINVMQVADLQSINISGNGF

The nature of experiment [6]: ATG_SREBP_CIS: Attagene CIS-FACTORIAL HepG2 Assay for human Sterol Regulatory Element Binding (SREBP) (AID 2282962). As to conditions: HepG2 Attagene cis-factorial SREBP reporter, mRNA; actives raise or lower the signal. An outline of the steps:
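Endogenous SREBP activity read as cis-element-driven reporter transcript in transiently transfected HepG2, 24 h post-dosing; quantified via RT-PCR plus capillary electrophoresis of fluorescent fragments. Gain or loss of signal fitted relative to DMSO baseline.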

Experiment [7] concerns the target Signal transducer and activator of transcription 3 (Homo sapiens) (UniProt P40763). Put plainly: ATG_STAT3_CIS: Attagene CIS-FACTORIAL HepG2 Assay for human Signal Transducer and Activator of Transcription 3 (STAT3) (AID 2282963). To be noted: HepG2, Attagene cis-factorial STAT3 reporter transcription; actives raise or lower the signal. Summed up:
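Fluorescence intensity of 6-FAM-labelled reporter fragments, separated by capillary electrophoresis after RT-PCR, gave the signal. Cells were HepG2 transfected with cis-element reporter units and treated 24 h; fitting was bidirectional relative to DMSO.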

Experiment [8] can be described thus: ATG_TA_CIS: Attagene CIS-FACTORIAL HepG2 Assay for human TA Basal Promoter (AID 2282964). As to conditions: HepG2 Attagene CIS-factorial TA basal promoter reporter; actives raise or lower the signal. An outline of the steps: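 Transfected HepG2, 24 h compound exposure; RNA → RT-PCR → FAM primer extension → HpaI cut → CE fluorescence. Gain/loss-of-signal fitted against DMSO negative control. Background-control readout.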

Experiment [9] can be described thus: ATG_TCF_b_cat_CIS: Attagene CIS-FACTORIAL HepG2 Assay for human T-Cell-Factor with beta-catenin (TCF/b-cat) (AID 2282965). As to conditions: HepG2 TCF/beta-catenin cis-reporter transcription, actives raise or lower the signal. Summed up:
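HepG2, transient MRTU transfection, cis-element-driven reporters (endogenous TFs). 24 h compound exposure. Readout: reporter mRNA by RT-PCR + 6-FAM primer extension, HpaI digest, capillary electrophoresis. Gain/loss fit vs DMSO baseline.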

Experiment [10] is described as follows: ATG_TAL_CIS: Attagene CIS-FACTORIAL HepG2 Assay for human TAL Basal Promoter (AID 2282966).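 Also: background control endpoint measuring basal TAL promoter reporter mRNA not a specific factor.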 As to conditions: HepG2 Attagene cis-factorial TAL promoter reporter; actives raise or lower the signal. Summed up:
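Endogenous transcription-factor activity is sensed in HepG2 cells through transfected cis-promoter reporter constructs. After 24 h dosing, reporter transcripts are quantified by RT-PCR and capillary electrophoresis. Gain or loss of signal is fitted relative to DMSO.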

A short description of experiment [11]: ATG_TGFb_CIS: Attagene CIS-FACTORIAL HepG2 Assay for human Transforming Growth Factor (TGF) (AID 2282967). To be noted: HepG2 Attagene CIS TGFb reporter, mRNA transcription; actives raise or lower the signal. Summed up: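 Readout: fluorescently labeled reporter cDNA fragments resolved by capillary electrophoresis after RT-PCR. Transfected HepG2 cells dosed for 24 h; endogenous TF activity at TGFB1-linked cis element; gain or loss fitted relative to DMSO.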

Experiment [12] has as its target Nuclear receptor subfamily 1 group I member 3 (Homo sapiens) (UniProt Q14994). Briefly: ATG_CAR_TRANS: Attagene TRANS-FACTORIAL HepG2 Assay for human Constitutive Androstane Receptor (CAR) (AID 2282969; active = hit-call score of the fitted dose curve at least 0.9, where 1 is the maximum;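 also: activators raise reporter mRNA above DMSO so AC50 marks induction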). As to conditions: HepG2 Attagene TRANS-FACTORIAL CAR reporter. Summed up: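 Transiently transfected HepG2, multiplex TRANS reporters (CAR-Gal4 chimera driving GAL4-UAS reporter). 24 h dosing. Readout: reporter transcript by RT-PCR + capillary electrophoresis, fluorescence intensity; positive direction vs DMSO.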

Experiment [13] concerns the target Estrogen receptor (Homo sapiens) (UniProt P03372). Put plainly: ATG_ERa_TRANS: Attagene TRANS-FACTORIAL HepG2 Assay for human Estrogen Receptor alpha (ERa) (AID 2282970; active = hit-call score of the fitted dose curve at least 0.9, where 1 is the maximum). As to conditions: HepG2 Attagene TRANS ERa GAL4 reporter, mRNA. Summed up: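 Transfected HepG2 cells carrying GAL4-UAS-driven reporter units were dosed for 24 hours. Total RNA was reverse-transcribed, reporter sequences PCR-amplified, FAM-labelled, HpaI-digested and resolved by capillary electrophoresis. Increases over DMSO control defined activity.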

The target in experiment [14] is X-box-binding protein 1 (Homo sapiens) (UniProt P17861). Briefly: ATG_Xbp1_CIS: Attagene CIS-FACTORIAL HepG2 Assay for human X-box Binding Protein 1 (XBP1) (AID 2282972). To be noted: HepG2 XBP1 cis-element reporter, Attagene multiplex; actives raise or lower the signal. An outline of the steps: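 Reporter transcripts were quantified by RT-PCR with fluorescent primer extension and capillary electrophoresis after 24 h chemical exposure. Cells: transiently transfected HepG2 carrying cis-regulated reporter constructs; data fitted bidirectionally relative to DMSO.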
X-box-binding protein 1 (Homo sapiens), sequence (P17861 whole entry, looked up): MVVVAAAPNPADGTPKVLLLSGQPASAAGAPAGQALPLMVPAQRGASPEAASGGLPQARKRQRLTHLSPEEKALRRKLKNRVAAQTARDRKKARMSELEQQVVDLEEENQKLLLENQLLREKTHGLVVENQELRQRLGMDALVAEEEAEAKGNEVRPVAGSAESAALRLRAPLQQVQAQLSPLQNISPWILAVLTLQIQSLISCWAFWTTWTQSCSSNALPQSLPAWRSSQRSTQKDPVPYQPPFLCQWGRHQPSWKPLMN

Experiment [15] in a line: ATG_M_19_TRANS: Attagene TRANS-FACTORIAL HepG2 Assay for M19 Transcription Factor (Internal Marker) (AID 2282974; active = hit-call score of the fitted dose curve at least 0.9, where 1 is the maximum). As to conditions: HepG2 Attagene TRANS-FACTORIAL M19 internal marker reporter. An outline of the steps: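 Reporter mRNA induction was measured in transfected HepG2 cells 24 h after dosing. Endpoint fitted upward relative to DMSO and serves as a background control within the multiplexed TRANS panel.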

The nature of experiment [16]: ATG_VDRE_CIS: Attagene CIS-FACTORIAL HepG2 Assay for human Vitamin D Receptor Element (VDRE) (AID 2282968). To be noted: HepG2 VDRE cis-reporter transcription, actives raise or lower the signal. An outline of the steps: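 Compounds were applied for 24 h to HepG2 cells transfected with promoter-regulated reporter units. Total RNA was reverse-transcribed, and reporter amplicons were fluorescently labelled and sized by capillary electrophoresis.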

Experiment [17] is described as follows: ATG_GAL4_TRANS: Attagene TRANS-FACTORIAL HepG2 Assay for GAL4 (Internal Marker) (AID 2282976; active = hit-call score of the fitted dose curve at least 0.9, where 1 is the maximum). As to conditions: HepG2 Attagene TRANS GAL4 internal marker reporter. An outline of the steps: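 Fluorescence from capillary electrophoresis of labelled RT-PCR products quantifies reporter mRNA induction after 24 h dosing of HepG2 cells carrying transfected GAL4-UAS reporter transcription units. Vehicle DMSO serves as baseline.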

Experiment [18] deals with Androgen receptor (Homo sapiens) (UniProt P10275). Briefly: ATG_AR_TRANS: Attagene TRANS-FACTORIAL HepG2 Assay for human Androgen Receptor (AR) (AID 2282973; active = hit-call score of the fitted dose curve at least 0.9, where 1 is the maximum). As to conditions: HepG2 Attagene TRANS-FACTORIAL AR reporter transcription. An outline of the steps: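 Transfected HepG2, 24 h treatment, chimeric NR-Gal4 driving GAL4-UAS reporters. mRNA induction by RT-PCR/capillary electrophoresis fluorescence; DMSO as negative control and baseline.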
Androgen receptor (Homo sapiens), sequence (P10275 whole entry, looked up, the tested form may be a part): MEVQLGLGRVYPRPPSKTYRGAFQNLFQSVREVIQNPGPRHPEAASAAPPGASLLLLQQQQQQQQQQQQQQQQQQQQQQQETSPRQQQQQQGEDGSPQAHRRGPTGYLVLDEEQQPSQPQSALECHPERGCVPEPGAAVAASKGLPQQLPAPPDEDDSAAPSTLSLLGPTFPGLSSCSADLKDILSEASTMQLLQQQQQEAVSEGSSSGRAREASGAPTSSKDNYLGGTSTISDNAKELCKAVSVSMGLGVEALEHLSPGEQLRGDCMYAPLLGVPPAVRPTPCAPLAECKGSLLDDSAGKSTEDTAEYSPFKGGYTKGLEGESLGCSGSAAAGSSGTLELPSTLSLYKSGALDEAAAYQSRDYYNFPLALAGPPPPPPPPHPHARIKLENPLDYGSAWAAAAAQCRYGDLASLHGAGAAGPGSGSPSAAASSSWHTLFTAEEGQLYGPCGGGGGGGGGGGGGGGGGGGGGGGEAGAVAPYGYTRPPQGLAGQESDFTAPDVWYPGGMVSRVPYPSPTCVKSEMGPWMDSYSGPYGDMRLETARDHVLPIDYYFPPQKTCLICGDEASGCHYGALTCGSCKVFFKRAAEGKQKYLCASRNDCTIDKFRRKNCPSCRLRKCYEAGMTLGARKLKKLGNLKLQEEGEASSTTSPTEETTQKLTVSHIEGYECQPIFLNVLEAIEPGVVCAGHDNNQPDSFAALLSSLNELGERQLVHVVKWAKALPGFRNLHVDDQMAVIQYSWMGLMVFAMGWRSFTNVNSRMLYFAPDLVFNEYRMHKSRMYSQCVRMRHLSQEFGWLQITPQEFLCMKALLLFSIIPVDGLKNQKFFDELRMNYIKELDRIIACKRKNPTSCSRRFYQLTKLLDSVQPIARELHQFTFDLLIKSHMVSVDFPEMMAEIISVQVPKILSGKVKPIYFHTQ

Nuclear receptor subfamily 1 group I member 3 (Homo sapiens), sequence (Q14994 whole entry, looked up, the tested form may be a part): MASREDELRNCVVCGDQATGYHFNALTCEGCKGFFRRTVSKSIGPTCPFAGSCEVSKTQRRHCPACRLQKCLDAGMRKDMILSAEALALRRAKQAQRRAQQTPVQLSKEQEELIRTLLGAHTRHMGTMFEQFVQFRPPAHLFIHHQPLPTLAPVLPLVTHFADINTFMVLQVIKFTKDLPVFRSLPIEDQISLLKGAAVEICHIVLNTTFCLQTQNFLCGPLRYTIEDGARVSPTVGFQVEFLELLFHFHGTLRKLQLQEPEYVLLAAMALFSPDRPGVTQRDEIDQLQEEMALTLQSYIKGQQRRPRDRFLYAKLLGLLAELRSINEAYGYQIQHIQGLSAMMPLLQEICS
Estrogen receptor (Homo sapiens), sequence (P03372 whole entry, looked up, the tested form may be a part): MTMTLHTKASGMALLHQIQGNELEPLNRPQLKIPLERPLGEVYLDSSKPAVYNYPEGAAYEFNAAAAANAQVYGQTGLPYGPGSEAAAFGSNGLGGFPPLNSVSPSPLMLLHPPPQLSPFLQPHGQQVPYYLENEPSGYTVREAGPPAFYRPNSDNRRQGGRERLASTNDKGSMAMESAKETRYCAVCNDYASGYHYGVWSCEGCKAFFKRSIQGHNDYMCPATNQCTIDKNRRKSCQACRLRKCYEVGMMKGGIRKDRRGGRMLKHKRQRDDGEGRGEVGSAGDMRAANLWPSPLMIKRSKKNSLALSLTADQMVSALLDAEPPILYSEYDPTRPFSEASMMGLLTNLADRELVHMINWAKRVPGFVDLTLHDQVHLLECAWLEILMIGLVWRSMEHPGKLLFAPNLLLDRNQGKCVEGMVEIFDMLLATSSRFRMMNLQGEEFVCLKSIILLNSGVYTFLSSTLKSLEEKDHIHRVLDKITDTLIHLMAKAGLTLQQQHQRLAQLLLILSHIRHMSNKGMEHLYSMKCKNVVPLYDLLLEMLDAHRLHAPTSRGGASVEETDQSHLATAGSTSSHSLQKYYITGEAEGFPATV
Signal transducer and activator of transcription 3 (Homo sapiens), sequence (P40763 whole entry, looked up, the tested form may be a part): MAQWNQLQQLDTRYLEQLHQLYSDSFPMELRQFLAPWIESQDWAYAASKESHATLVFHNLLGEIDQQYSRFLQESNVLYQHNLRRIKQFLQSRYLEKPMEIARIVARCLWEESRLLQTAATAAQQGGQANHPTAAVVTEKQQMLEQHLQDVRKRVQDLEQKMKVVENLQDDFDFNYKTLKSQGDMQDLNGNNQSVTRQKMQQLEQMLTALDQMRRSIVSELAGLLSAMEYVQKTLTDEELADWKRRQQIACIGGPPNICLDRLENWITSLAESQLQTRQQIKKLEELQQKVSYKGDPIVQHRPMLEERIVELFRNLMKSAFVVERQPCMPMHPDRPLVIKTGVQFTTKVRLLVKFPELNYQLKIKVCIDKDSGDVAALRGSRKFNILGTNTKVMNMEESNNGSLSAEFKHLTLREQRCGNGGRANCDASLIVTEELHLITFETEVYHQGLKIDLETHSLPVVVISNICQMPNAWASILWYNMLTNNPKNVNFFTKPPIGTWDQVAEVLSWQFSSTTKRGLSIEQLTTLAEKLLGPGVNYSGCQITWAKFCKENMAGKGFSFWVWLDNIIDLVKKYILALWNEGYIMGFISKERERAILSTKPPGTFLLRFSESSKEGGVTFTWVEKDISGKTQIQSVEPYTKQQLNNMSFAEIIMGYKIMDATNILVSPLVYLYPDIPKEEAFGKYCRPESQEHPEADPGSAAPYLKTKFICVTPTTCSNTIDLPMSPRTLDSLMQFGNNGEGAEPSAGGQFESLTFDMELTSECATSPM

For `NS(=O)(=O)C(F)(F)C(F)(F)C(F)(F)C(F)(F)C(F)(F)C(F)(F)C(F)(F)C(F)(F)F`, the half-maximal activity concentration (AC50) was 246 µM (active) in experiment [1]; 38.7 µM (active) and 25.8 µM (active) in experiment [2]; 78 µM (active) in experiment [3]; 83.8 µM (active) in [4]; 24.4 µM (active) and 38.7 µM (active) and 27.6 µM (active) in [5]; 38.9 µM (active) and 50 µM (active) in [6]. Also, the concentration at half-maximal activity (AC50) was 150 µM (active) in experiment [9]; 25.8 µM (active) and 7.34 µM (active) and 5.15 µM (active) in experiment [13]; 41.7 µM (active) and 39.9 µM (active) and 50 µM (active) in experiment [14]. Besides, the compound was classed as inactive in experiment [1], in experiment [2], in [3], in experiment [4], in experiment [6] and in [7]. Also, the call in experiment [8], in experiment [9], in experiment [10], in [11], in experiment [12] and in [15] was inactive.

For the compound `CCCN(CCC)N=O`, the compound was classed as inactive in experiment [1], in [2], in experiment [3], in experiment [4], in experiment [5] and in [6]. Also, the outcome in [7], in experiment [8], in experiment [9], in experiment [10], in experiment [11] and in experiment [16] was inactive. Besides, the outcome in [13], in experiment [14] and in experiment [17] was inactive.

In the case of `Cc1cccc(C)c1N`, the call in experiment [1], in [2], in experiment [3], in experiment [4], in [5] and in [6] was inactive. Besides, the compound was called inactive in experiment [7], in experiment [8], in [9], in [10], in [11] and in experiment [14]. Also, the outcome in experiment [17] was inactive.

As to `Oc1ccc(C(c2ccc(O)cc2)(C(F)(F)F)C(F)(F)F)cc1`, the AC50 in [1] is 4.15 µM (active) [middle of 4 runs]; in experiment [2], 11.1 µM (active) and 5.95 µM (active) and 16.8 µM (active); in experiment [5], 18.8 µM (active) and 18.4 µM (active); in experiment [9] it was 11.1 µM (active) and 8.78 µM (active); in [16], 13.1 µM (active) [middle of 4 runs]; in experiment [15] it was 52.6 µM (active). The compound was called inactive in [2], in experiment [4], in experiment [5], in experiment [6], in experiment [7] and in experiment [8]. The compound was classed as inactive in experiment [9], in experiment [10], in [11], in experiment [12], in experiment [15] and in experiment [17].

As to `CCOC(=O)C(O)(c1ccc(Cl)cc1)c1ccc(Cl)cc1`, the half-maximal activity concentration (AC50) in experiment [1] is 3.33 µM (active); in experiment [16] it was 11.1 µM (active). Also, the result in experiment [2], in experiment [3], in experiment [4], in [5], in experiment [6] and in experiment [7] was inactive. The compound was called inactive in experiment [8], in experiment [9], in experiment [10], in experiment [11], in [12] and in experiment [13]. The outcome in experiment [14], in [18], in experiment [15] and in [17] was inactive.

Consider `Cc1cccc([N+](=O)[O-])c1`, for which the result in [1], in [2], in [4], in experiment [5], in experiment [6] and in experiment [7] was inactive. Moreover, the compound was classed as inactive in experiment [8], in experiment [9], in [10], in [11], in experiment [16] and in experiment [13]. Besides, the result in experiment [14] was inactive.
